EZH2 inh: blocks human EZH2/PRC2 H3K27 methylation | Q15910 | DELFIA TRF, 1 h | inhibition, % at 12.5 µM | hit rate 0.35% among 57,000 | AID 651548;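 active = mean inhibition of replicates at least 50% and every single replicate also reaching 50%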;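 also: dimethyl H3K27 on biotinylated H3 21-44 peptide detected by antibody; plate controls were median neutral control wells for no effect and median positive control wells for full effect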
Target sequence (Q15910 whole entry, looked up): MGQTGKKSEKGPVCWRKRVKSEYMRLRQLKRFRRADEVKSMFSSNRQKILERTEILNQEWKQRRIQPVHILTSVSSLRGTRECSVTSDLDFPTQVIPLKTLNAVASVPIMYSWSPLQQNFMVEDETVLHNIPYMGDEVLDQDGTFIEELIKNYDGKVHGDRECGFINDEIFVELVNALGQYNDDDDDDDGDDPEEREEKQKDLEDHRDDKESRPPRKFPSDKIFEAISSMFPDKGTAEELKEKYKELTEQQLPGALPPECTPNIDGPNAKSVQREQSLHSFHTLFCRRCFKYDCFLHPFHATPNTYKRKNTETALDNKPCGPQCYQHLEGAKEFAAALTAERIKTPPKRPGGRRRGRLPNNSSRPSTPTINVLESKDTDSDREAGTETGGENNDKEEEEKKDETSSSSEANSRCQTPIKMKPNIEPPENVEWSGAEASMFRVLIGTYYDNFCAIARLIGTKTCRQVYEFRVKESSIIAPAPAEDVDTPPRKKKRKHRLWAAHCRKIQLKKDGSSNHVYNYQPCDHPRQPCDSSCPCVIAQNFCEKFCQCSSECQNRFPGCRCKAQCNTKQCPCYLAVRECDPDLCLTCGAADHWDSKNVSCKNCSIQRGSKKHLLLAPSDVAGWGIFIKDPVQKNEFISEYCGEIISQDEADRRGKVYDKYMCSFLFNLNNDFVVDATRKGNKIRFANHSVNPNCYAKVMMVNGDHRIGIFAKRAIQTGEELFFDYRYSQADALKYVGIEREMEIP
Numbers without * were called inactive. Shown is part of a subset that was picked to be rich in hits.

SMILES	EZH2 inh
Cc1cc(C)nc(NS(=O)(=O)c2ccc(Nc3nc(-c4ccc(F)cc4)cs3)cc2)n1	58*
Clc1nc(Cl)c2cc(Br)ccc2n1	32
COC(=O)C1=COC(O[C@@H]2O[C@H](CO)[C@@H](O)[C@H](O)[C@H]2O)[C@@H]2[C@@](C)(O)[C@@H](OC(=O)/C=C\c3ccccc3)C[C@]12O (some centres undefined)	22
Cc1ccc(S(=O)(=O)N[C@@H](Cc2ccccc2)C(=O)NCCn2cc(-c3ccccc3N)nn2)cc1	-12
O=c1cc(-c2ccc(O)cc2)oc2c(C3OCC(O)C(O)C3O)c(O)c(C3OC(CO)C(O)C(O)C3O)c(O)c12 (centres undefined)	58*
O=C(Cn1cc(C(=O)c2ccccc2F)c2ccccc21)Nc1ccccc1	16
COc1ccc(NC(=O)CN(C)S(=O)(=O)c2ccc(Br)cc2)c([N+](=O)[O-])c1	-8
COc1ccc(C(=O)Nc2cccc(N=[N+]=[N-])c2)cc1	-27
COc1ccc(/C=C2/SC(=S)NC2=O)cc1COc1ccc(F)cc1F	92*
COc1cc(O)c2c(=O)c(OC3OC(CO[C@@H]4O[C@@H](C)[C@H](O)[C@@H](O[C@@H]5O[C@@H](C)[C@H](O)[C@@H](O)[C@H]5O)[C@H]4O)C(O)C(O)C3O)c(-c3ccc(O)cc3)oc2c1 (some centres undefined)	8
COc1cc(/C=C/C(=O)O[C@@H]2C[C@@](O)(C(=O)O)C[C@@H](O)[C@@H]2O)ccc1O	90*
O=C(CSc1n[nH]c(-c2ccc(Cl)cc2Cl)n1)Nc1cccc(Cl)c1Cl	32
CC(=O)CCC1C2C(O)C(C(C)C)C(OC(=O)/C=C/c3ccccc3)CC12C (centres undefined)	-26
COc1ccc(NC(=O)CSc2nc3ccccc3c(=O)[nH]2)cc1Cl	-6
CC1C(=O)C23CC(O)C4C(C)(C(=O)OC5OC(CO)C(O)C(O)C5O)CCCC4(C)C2(O)CCC1C3 (centres undefined)	0
C=CCOC(=O)C1=C[C@H](c2csc3ccccc23)C[C@H](OCc2ccc(CO)cc2)O1	59*
O=c1cc(-c2ccc(O)cc2)oc2c(C3OC(CO)C(O)C(O)C3O)c(O)c(C3OCC(O)C(O)C3O)c(O)c12 (centres undefined)	99*
O=C1c2ccccc2C(Nc2ccc(S(=O)(=O)N3CCOCC3)cc2)N1Cc1ccccc1Cl (centres undefined)	-8
COC(=O)c1c(NC(=S)NCc2ccccn2)sc2c1CCC2	5
COC(=O)C1=CO[C@@H](O[C@@H]2O[C@H](CO)[C@@H](O)[C@H](O)[C@H]2O)[C@@H]2[C@@H]3CN4CCc5c([nH]c6ccccc56)[C@]4(C[C@H]12)O3	52*
CCN(CC(=O)Nc1ccc(F)c(Cl)c1)S(=O)(=O)c1ccc2ccccc2c1	44
COc1cccc(-c2nc(SCC(=O)Nc3cccc(C(F)(F)F)c3)[nH]c(=O)c2C#N)c1	68*
O=[N+]([O-])c1cccc(S(=O)(=O)NCCOc2ccccc2-c2ccccc2)c1	53*
COC(=O)COc1cccc(NC(=O)c2ccccc2Cl)c1	-32
Cc1nc(SCC(=O)c2ccc3c(c2)OCCO3)c2c3c(sc2n1)CCC3	-3
SMILES	EZH2 inh
O=C(CCCCC(=O)N/N=C/c1cccs1)NO	-39
c1ccc(-n2c(SCc3nc4ccccc4[nH]3)nnc2-c2cnccn2)cc1	-15
C[C@@H]1O[C@@H](OC[C@H]2O[C@@H](OCCc3ccccc3)[C@H](O)[C@@H](O)[C@@H]2O)[C@H](O)[C@H](O)[C@H]1O	52*
COC(=O)CCCCCCC(=O)N/N=C/[C@@H](O)[C@H](O)[C@H](O)CO	-7
Cc1cc(=O)oc2cc(NC(=S)NCc3cccnc3)ccc12	-9
O=c1c2ccccc2nc(-c2ccco2)n1CCN1CCOCC1	0
COc1ccc2c(=O)ccoc2c1	8
Cc1cc(NC(=O)CN(c2c(C)cccc2C)S(C)(=O)=O)ccc1Br	-3
COc1ccc(-c2cc(=O)c3c(O)c(OC)c(O[C@H]4O[C@H](CO[C@@H]5O[C@@H](C)[C@H](O)[C@@H](O)[C@H]5O)[C@@H](O)[C@H](O)[C@H]4O)cc3o2)cc1	-1
COc1cc(OC)cc(-c2nnc(SCC(=O)Nc3ccc(F)cc3)o2)c1	22
COc1cc(O)c2c(=O)c(OC)c(-c3cc(O)c(OC)c(OC)c3)oc2c1	-17
Cc1cc(C(F)(F)F)nc(SCc2cccc(C(=O)O)c2)n1	-7
O=C(CCCCCCC(=O)Nc1ccccc1O)N/N=C/c1ccc(F)cc1	-3
COc1ccc(C(=O)Nc2ccccc2)cc1S(=O)(=O)Nc1cccnc1	-5
O=C(NC1CCN(Cc2ccccc2)CC1)c1ccc(NS(=O)(=O)c2cccs2)cc1	-13
O=C(NO)c1ccc(C(=O)N/N=C/c2cccc(O)c2O)cc1	76*
CC(=O)OCC1=CCCC2[C@@]1(C)CC[C@@H](C)[C@]2(C)CCC(C)CC(=O)O (some centres undefined)	-1
CC(=O)Nc1ccc(NC(=O)CC2Sc3ccc(C(F)(F)F)cc3NC2=O)cc1 (centres undefined)	11
Cc1nnc(Sc2ccc(/C=N/NC(=O)CCCCCCC(=O)Nc3ccccc3O)o2)n1C	16
O=C(CSc1n[nH]c(-c2ccc(Cl)cc2Cl)n1)Nc1ccccc1F	-5
O=C(CSc1nc(O)cc(=O)n1-c1ccccc1)Nc1ccc2ccccc2c1	-4
CCOc1ccccc1-c1nc(SCC(=O)Nc2sc3c(c2C#N)CCCC3)n[nH]1	-27
C[C@@H]1O[C@@H](O[C@H]2[C@H](Oc3cc(O)c4c(=O)cc(-c5ccc(O)cc5)oc4c3)O[C@H](CO)[C@@H](O)[C@@H]2O)[C@H](O)[C@H](O)[C@H]1O	-5
O=C(Nc1ccc(Cl)cc1C(=O)NCCO)c1ccc(Cl)cc1Cl	-7
Cc1cccc(-n2c(SCC(=O)c3ccccc3)nnc2-c2ccncc2)c1C	-2
SMILES	EZH2 inh
CS(=O)(=O)N(CC(=O)Nc1ccc(Cl)c(C(F)(F)F)c1)c1cccc(C(F)(F)F)c1	22
COc1ccccc1NC(=O)CSc1nc(-c2ccc(C)cc2)nc2c1COC(C)(C)C2	14
Cc1cc(Cl)ccc1NC(=O)CN1CCC(C(N)=O)(N2CCCCC2)CC1	-4
O=C1N(O)C2(C=CCCC2)/C(=N/O)C12CCCCC2 (centres undefined)	23
COc1cc(Br)cc(/C=N/NC(=O)CCCCCCC(=O)O)c1O	1
O=[N+]([O-])c1nn(-c2ccc(Cl)cc2)n(O)c1=NCc1ccccn1	9
C[C@H](CO)N1C[C@H](C)[C@@H](CN(C)Cc2ccccc2)Oc2ccc(NS(=O)(=O)c3cccs3)cc2C1=O	8
CC(C)CC(=O)c1c(O)cc(O)cc1OC1OC(COC(=O)c2cc(O)c(O)c(O)c2)C(O)C(O)C1O (centres undefined)	94*
Cc1ccc(NC(=O)CSc2nc3ccccc3s2)cc1Cl	48

Bioassay records as filed in PubChem BioAssay.
